Screen size: about 350,000 compounds; about 31,000 (8.9%) were called active. Not shown: some 15% with an inconclusive outcome. Calls come from the whole dose curve; as a rule, active = well fitted inhibition curve with a large enough effect; inconclusive = small, poorly fitted or top-dose-only effect; inactive = no such curve, though single readings can be large or run the other way. The sample as a whole holds a higher share of actives than the screen did.
Molecular target: Histone-lysine N-methyltransferase EHMT2 (Homo sapiens) (UniProt Q96KQ7)
Experiment: qHTS Assay for Inhibitors of Histone Lysine Methyltransferase G9a; note: nearly all actives have a fitted effect of over 75% in size
Conditions: G9a H3K9 monomethylation, AlphaScreen, 2 h; series mostly up to 59 µM
Outline: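 Compounds were preincubated with 20 nM G9a for 15 min, after which biotinylated H3K9 peptide (500 nM) and SAM (20 uM) started a 2 h room-temperature reaction. Monomethylated product was quantified by antibody-based AlphaScreen chemiluminescence.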
% is set by controls: 0 for no effect and ±100 for the full control effect; potency is the fitted concentration of half-maximal effect.

Chain of Histone-lysine N-methyltransferase EHMT2 (Homo sapiens) (Q96KQ7 913-1193 limits assumed): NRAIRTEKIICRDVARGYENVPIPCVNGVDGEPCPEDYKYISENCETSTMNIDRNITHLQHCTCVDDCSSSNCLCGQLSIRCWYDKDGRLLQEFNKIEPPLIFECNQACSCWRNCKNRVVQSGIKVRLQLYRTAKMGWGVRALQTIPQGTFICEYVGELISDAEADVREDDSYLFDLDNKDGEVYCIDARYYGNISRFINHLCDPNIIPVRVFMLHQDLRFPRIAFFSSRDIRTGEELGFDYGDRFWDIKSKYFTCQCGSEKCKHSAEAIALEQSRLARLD

Potency, inactive:
CCN(C(=O)COC(=O)CCOc1cccc(C)c1)c1c(N)n(Cc2ccccc2)c(=O)[nH]c1=O
CCCCOc1ccc(C(C)(O)CCN2CCOCC2)cc1 (stereo not given)
COc1ccc(CCN2C(=O)c3oc4cc(C)cc(C)c4c(=O)c3C2c2ccccc2F)cc1OC (stereo not given)
CC(NC(=O)c1cc(Sc2ccc(F)cc2F)nc2ccccc12)c1ccccc1 (stereo not given)
O=C(c1ccc2c(c1)N(Cc1ccccc1F)C(=O)c1ccccc1S2(=O)=O)N1CCOCC1
Cn1c(Nc2ccccc2)cc(=O)n(C)c1=O
Cc1cc(C(=O)Nc2cccc(C(F)(F)F)c2)c2c(C)nn(-c3cccc(F)c3)c2n1
COc1ccccc1NC(=O)c1cc(S(=O)(=O)NCCc2ccccc2)ccc1F
CN1C(=O)c2[nH]nc(-c3ccc(F)cc3)c2C1c1ccccn1 (stereo not given)
Cc1cccnc1CC(C)NC(=O)c1cc(COc2cncc(Cl)c2)on1 (stereo not given)
CCOC(=O)c1cc(C(=O)Nc2ccc(S(=O)(=O)Nc3ccc(OC)cc3)cc2)nn1C
COc1ccccc1-c1cc2nc(C)c(CCC(=O)NC3CCCCC3)c(C)n2n1
Cc1ccc(Cl)cc1N1CCN(C(=O)CN2C(=O)COc3ccc(S(=O)(=O)N4CCOCC4)cc32)CC1
COc1ccccc1Nc1cc(C(=O)NCCCN(C)C2CCCCC2)c2ccccc2n1
O=C(CSc1nnc(CNC(=O)c2ccc(F)cc2)o1)Nc1ccc2c(c1)OCO2
CCc1cc2c(cc3c(=O)n(CC(=O)NCc4cccc(Cl)c4)nc(CC)n32)s1
CCOc1ccccc1/C=N/Nc1nc2ccccc2o1
O=C(C(=O)N1CCc2ccccc2C1)N1CCc2ccccc2C1
O=C(O)c1cccc(N2C(=O)Nc3ccccc3N2O)c1
CCOc1ncccc1C(=O)OCC(=O)N1c2ccccc2CC1C (stereo not given)
CCCOc1ccccc1C(=O)NCCCC(=O)O
Nc1c(N(CCCO)C(=O)C2CCCC2)c(=O)[nH]c(=O)n1Cc1ccccc1
COc1ccc(OC)c(-n2c(=S)[nH]c3cc(C(=O)N4CCCCC4)ccc3c2=O)c1
COc1cccc(C(=O)NCc2ccc3c(c2)CCN3C(=O)c2ccncc2)c1
Cc1cccc(C)c1OCC(O)CN1CCCCC1 (stereo not given)
O=C(N/N=C/c1ccc(Br)o1)c1cncc(Br)c1
CCN(CC)CCNC(=O)Cn1ncc2c3ccccc3n(Cc3ccccc3C)c2c1=O
CCC1(CC)Cc2ccccc2-c2nc(CCl)[nH]c(=O)c21
O=C(Nc1ccc(C2CC2(Cl)Cl)cc1)c1cccc([N+](=O)[O-])c1 (stereo not given)
NC(=O)N1CCc2ccccc21
COc1ccc(CSc2nc(N3CCOCC3)c3c(c2C#N)CC(C)(C)OC3)cc1
CCc1ccc(S(=O)(=O)c2nnn3c2nc(N2CCN(CC)CC2)c2sccc23)cc1
Cc1ccc(C2CC2C(=O)NN)cc1 (stereo not given)
Cc1ccc(Cn2c(NC(=O)c3ccco3)nc3ccccc32)cc1
Cc1ccc2oc(=O)c3cnn(CC(=O)NCc4ccccc4Cl)c3c2c1
CCC(=O)N1CCc2cc(Br)cc(S(=O)(=O)CCC(=O)NCCc3ccc(OC)c(OC)c3)c21
O=C(NCCc1ccc(F)cc1)c1ccc(S(=O)(=O)N2CCCCC2)cc1
CSc1ncccc1C(=O)Nc1nc2ccc(F)cc2s1
COC(=O)N/N=C/c1c[n+]([O-])c2ccccc2[n+]1[O-]
O=C(c1ccccc1)c1ccc(OC(=O)N2CCCC2)cc1
Cc1c(NC(=O)c2cc(=O)c3ccccc3o2)c(=O)n(-c2ccccc2)n1C
CCCc1[nH]nc2c1C(C1CC=CCC1)C(C#N)=C(N)O2 (stereo not given)
COc1cccc(CCNC(=O)COc2cccc3c2OC(C)(C)C3)c1
Cc1cc([N+](=O)[O-])ccc1NC(=O)c1ccc(NC(=O)C(C)C)cc1
O=C(O)CS/C(=C\c1ccc(F)cc1)c1nc2ccccc2s1
COc1ccc(S(=O)(=O)N(C)CC(=O)N2CCCC2)cc1Cl
CCc1cc2c(cc3c(=O)n(CC(=O)N4CCN(c5cc(Cl)ccc5C)CC4)nc(CC)n32)s1
Cc1noc(C)c1COc1ccccc1C(=O)N(C)CC(=O)Nc1cccc(F)c1
COc1ccccc1CCNC(=O)c1cccn1-c1nnc(N2CCCCC2)s1
O=C(CN1C(=O)CCC1=O)Nc1ccc(S(=O)(=O)N2CCOCC2)cc1
Cc1ccccc1C(=O)NC(=S)Nc1ccc(N2CCN(C(=O)c3ccccc3)CC2)cc1
CCc1ccc(S(=O)(=O)c2nnn3c2nc(NCc2ccccc2OC)c2cc(Cl)ccc23)cc1
Cc1ccc2oc3c(c(=O)c2c1)C(c1ccc(O)cc1)N(Cc1ccc2c(c1)OCO2)C3=O (stereo not given)
COc1ccc(OCC(=O)Nc2cc(C)c(Cl)cc2OC)c([N+](=O)[O-])c1
Cc1noc(C)c1C(=O)OCC(=O)/C=C1\N(C)c2ccccc2C1(C)C
COc1ccc(-c2cn3nc(N4CCCC(C(=O)NCCCOC(C)C)C4)sc3n2)cc1 (stereo not given)
CC(=O)N1CCCc2cc(S(=O)(=O)N3CCC(C(=O)NCc4ccc(C)cc4)CC3)ccc21
O=C(NC1CC1)c1ccc2c(c1)NC(=O)c1ccccc1S2
CCOC(=O)C1CCCN(S(=O)(=O)c2cc(-c3cc(C)no3)ccc2OC)C1 (stereo not given)
CCOc1ccccc1CNC(=O)c1cnc2c(-c3ccc(OCC)c(OCC)c3)c(C)nn2c1C
CCOC(=O)c1cccc(NS(=O)(=O)c2cn(C)c(C)n2)c1
O=C(COC(=O)c1ncc(Cl)c(Cl)c1Cl)NCc1ccccc1

Potency, active:
O=C(NCC#CCSc1nnc(-c2cccc3ccccc23)o1)c1cccs1 3.16 µM
CC(=O)N(c1ccc2oc(=O)sc2c1)S(=O)(=O)c1ccc(C)cc1 25.1 µM
COCCCNCC(=O)Nc1sc(C)c(C)c1C(=O)OC 1 µM
CCN(CC)c1ccc([N+](=O)[O-])cc1C(=O)O 50.1 µM
O=S1(=O)CCN2C(=N1)SC1=C2CCN(Cc2ccccc2)C1 20 µM
COc1ccc(C2C(C(C)=O)=C(O)C(=O)N2Cc2cccnc2)cc1 (stereo not given) 20 µM
COc1ccc(OC)c2[nH]c(=O)c(CCNC(=O)C(=O)c3c[nH]c4ccccc34)cc12 50.1 µM
C[n+]1cc(-c2ccccc2)oc1-c1ccccc1 50.1 µM
CC(=O)N1CCN(c2ccc(NCc3ccc(C(C)C)cc3)cc2)CC1 14.1 µM
Cc1ccc(-c2n[nH]c(=S)n2/N=C/c2cc3c(cc2[N+](=O)[O-])OCO3)cc1 1.26 µM
O=C(CN1CCN(c2ccc(O)cc2)CC1)Nc1ccc(-c2ccccc2)cc1 11.2 µM
O=S(=O)(Nc1ccc2nc(N3CCOCC3)sc2c1)c1ccccc1 50.1 µM
CN1C(=O)/C(=C\c2cc(Br)cs2)c2ccccc21 10 µM
COc1cccc2sc(NNC(=O)c3nc4ccccc4s3)nc12 12.6 µM
CCOCCCNC(=S)Nc1ccc2nc(N3CCN(CC)CC3)cc(C)c2c1 31.6 µM
Cc1cc(C)cc(NC(=S)NCCc2c[nH]c3ccccc23)c1 39.8 µM
C=CCn1c(SCc2ccccc2)nc2c1c(=O)[nH]c(=O)n2C 31.6 µM
O=C(CC(n1cncn1)C(Cl)(Cl)Cl)c1ccc([N+](=O)[O-])cc1 (stereo not given) 10 µM

activity, negative = inhibition, inactive:
CCOC(=O)CNC(=O)N1c2ccccc2Sc2ccccc21 20.2% [at 102 µM]
FC(F)(F)c1ccc2c3n(nc2c1)CCN=C3c1ccc(Cl)cc1 23% [at 2.33 µM]
CCOc1ccc(NC(=O)CN(C)C(=O)COc2cccc(CC)c2)cc1OCC -17.2% [at 0.501 µM]
CCn1c(SCC(=O)NCC2CCCO2)nc2ccccc21 (stereo not given) 19.8% [at 12.7 µM]
O=C(NCCC1CCCCN1S(=O)(=O)c1ccc(F)cc1)C(=O)NC1CC1 (stereo not given) 16.1% [at 0.501 µM]
O=C(O)c1cc2c(cc1NC(=O)c1c(F)cccc1Cl)OCCCO2 -15.3% [at 102 µM]
CCOC(=O)c1[nH]c2ccc(OC)cc2c1NC(=O)CCN1CCN(Cc2ccccc2)CC1 -13.9% [at 2.33 µM]
COCC1CCN(C(=O)C2CCC(=O)N(CC3CCCCC3)C2)CC1 (stereo not given) 77.4% [at 102 µM]
CCOc1ccc(C(=O)NCC(=O)N2CCCCCCC2)cc1OCC 8% [at 0.501 µM]
CC1(c2ccc3ccccc3c2)NC(=O)NC1=O (stereo not given) -3.89% [at 102 µM]
CCCCN(C(=O)c1ccc(S(=O)(=O)N2CCOCC2)cc1)C1CCS(=O)(=O)C1 (stereo not given) 4.15% [at 0.501 µM]
CC(C)(C)c1cc(C(=O)NCc2cccnc2)ccn1 17.8% [at 0.501 µM]
CCc1ccc(Nc2n[n+](-c3ccccc3)c(-c3cccc(Cl)c3Cl)s2)cc1 10.7% [at 2.33 µM]
CCOC(=O)CCCN1CC(O)=C(c2nc3ccccc3s2)C1=N -0.107% [at 102 µM]
COc1ccc(-c2nc(CS(=O)CC(=O)NCc3ccccc3)c(C)o2)cc1OC (stereo not given) -13.1% [at 102 µM]
